Screens from PubChem BioAssay.
A selection: hits, their analogues and other compounds. The true share with any hit is near 1.8%.
AGP1-GFP MLPCN: modulators of AGP1-GFP expression in yeast TOR pathway, primary screen, cell-based, multiplex flow cytometry, S. cerevisiae, MLPCN library | AID 2066, 2009 | hit rate 0.02% among 320,000 | 3 h; GFP as percent of DMSO wells | GFP response vs DMSO, % at 10 µM;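 active = GFP response relative to DMSO above a set limit, near screen average plus 3 SD, cut at about 150% in these data; inconclusive = fewer than 70 cells counted for the yeast strain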;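 note: median GFP channel fluorescence of the gated AGP1 strain per well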
CIT2 TOR yeast: modulators of CIT2-GFP expression in yeast, primary screen, S. cerevisiae, GFP fusion, multiplex flow cytometry, MLPCN library | GFP response vs DMSO, % at 10 µM | S. cerevisiae CIT2-GFP strain, 3 h; 100 means same as DMSO wells | hit rate 0.065% among 320,000;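 active = GFP response relative to DMSO above a set limit, near the screen mean plus 3 SD, cut at about 150% in these data; inconclusive = Fewer than 70 cells measured for a yeast strain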;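 note: ratio of well median GFP fluorescence to mean of DMSO wells on the plate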
LAP4 TOR yeast: modulators of LAP4-GFP expression in yeast, primary screen, S. cerevisiae, multiplex flow cytometry, MLPCN library; 3 h; median GFP as percent of DMSO wells; GFP response vs DMSO, % at 10 µM; hit rate 0.34% among 320,000; AID 2023, 2009;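 active = GFP response vs DMSO above a set limit, about the screen mean plus 3 SD, cut at about 150% in these data; inconclusive = under 70 cell events counted for the yeast strain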
RPL19A-GFP yeast: RPL19A-GFP expression modulators in yeast, primary screen, cell-based, S. cerevisiae, multiplex flow cytometry, MLPCN | S. cerevisiae RPL19A-GFP strain, 3 h; active compounds read low | hit rate 0.3% among 330,000 | AID 2025, 2009 | percent response vs DMSO, % at 10 µM;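 active = percent response vs DMSO below 50%; inconclusive = fewer than 70 events counted for the yeast strain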;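 note: median channel GFP fluorescence of the barcoded RPL19A-GFP strain; ratio of sample median GFP to plate DMSO average so 100% = DMSO; lower means less RPL19A-GFP as with rapamycin TOR inhibition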
MEP2 TOR yeast: modulators of MEP2-GFP levels in yeast, primary screen, S. cerevisiae, multiplex flow cytometry, MLPCN library; S. cerevisiae MEP2-GFP strain, 3 h; 100% = DMSO control level; GFP response vs DMSO, % at 10 µM; hit rate 0.51% among 330,000; AID 2016, 2009;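 active = GFP response versus DMSO above a set limit, roughly screen mean plus 3 SD, cut at about 180% in these data; inconclusive = fewer than 70 cells counted for a yeast strain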;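 note: median GFP fluorescence of the barcode-gated MEP2-GFP cells per well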
Myeloid diff MLP: induction of myeloid progenitor differentiation, primary screen, cell-based, flow cytometry, MLPCN library | ER-HoxA9 myeloid progenitors, lysozyme-GFP differentiation | calls only at 10 µM | hit rate 1% among 360,000 | AID 624256, 2012;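 active = normalized GFP-positive differentiation at or above the plate's own cutoff, the solvent-only control mean plus 3 SD; inconclusive = no clear call, values can overlap the other calls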;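 note: cells exposed to compound for four days before flow analysis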
Numbers without * were called inactive; i = inactive; ? = inconclusive; . = no result given; + = active, no number; [ ] = another dose, or the depositor's remark.

SMILES	AGP1-GFP MLPCN	CIT2 TOR yeast	LAP4 TOR yeast	RPL19A-GFP yeast	MEP2 TOR yeast	Myeloid diff MLP
CC(=O)NC(NC(C)=O)c1ccc(N(C)C)cc1	26.4	?	105.1	39.4*[may fluoresce violet]	218.5*[may fluoresce violet]	i
CCN1/C(=C/c2ccc3cc(C)ccc3[n+]2CC)Sc2ccccc21	238.0*[may fluoresce green]	+[may fluoresce green]	604.9*[may fluoresce green]	321.2	+[may fluoresce green]	?
COc1ccc(C(=O)Nc2ccc(N3CCCC3)cc2)cc1	97.3	90.1	105.2	95.1	99.4	+
CC1(C(=O)NS(=O)(=O)Cc2ccccc2)CCN1C(=O)C1(c2ccc(Cl)cc2)CCC1 (configuration not stated)	.	.	.	.	.	i
COc1ccc(O)c(CN2CCCC(N3CCN(c4ccc(F)cc4)CC3)C2)c1 (configuration not stated)	124.7	104.8	97.0	98.2	93.9	i
COc1cc(/C=C2/C(=O)NN(c3cccc(C)c3)C2=O)cc([N+](=O)[O-])c1O	96.5	101.8	72.5	101.4	106.1	i
O=C(CCS(=O)(=O)c1ccc(F)cc1)Nc1ccc(N2CCN(Cc3ccccc3)CC2)cc1	96.5	99.5	95.4	95.8	94.7	i
CC(C)CNC(=O)c1coc(=O)c(Br)c1	108.2	99.8	102.3	98.0	104.5	i
Cc1ccc(C(=O)NCC(=O)OCN2C(=O)c3ccccc3C2=O)cc1C	85.0	80.3	104.2	93.5	97.8	i
COC(=O)CSc1nc(N)c(C#N)c(-c2ccc(O)cc2)c1C#N	104.1	102.3	117.6	95.9	100.4	i
COC(=O)c1c(NC(=O)Cc2cccs2)sc2c1CCCC2	?	?	91.3	56.3	210.7*[may fluoresce violet]	i
O=C(CCNc1n[nH]c(=O)[nH]c1=O)N1CCOCC1	100.4	103.9	114.5	98.9	107.0	i
CCc1nc(SCC(=O)Nc2cc(C)on2)c2c(C)c(C)sc2n1	97.2	95.2	93.9	101.0	101.4	i
Cc1cccc(C)c1NC(=O)CN1CCN(C(=O)C2CCC2)CC1	.	.	.	.	.	i
CCCn1c(=O)c(C(=O)Nc2ncccc2O)c(O)c2ccccc21	99.8	100.3	107.3	98.7	106.3	i
O=C(Cn1nc(-c2ccccc2)c2ccccc2c1=O)NCCN1CCOCC1	?	?	94.1	41.7*[may fluoresce violet]	734.3*[may fluoresce violet]	i
O=[N+]([O-])c1ccccc1OCCOc1ccccc1[N+](=O)[O-]	155.2*	131.2	167.3*	73.1	529.8*	i
COc1ccc(N(CC(=O)NC2CCCC2)C(=O)CCC(=O)Nc2cc(C)on2)c(OC)c1	96.6	99.4	97.8	99.3	104.6	i
CC1(C)CCCN(C(=O)c2ccc3c(c2NCCO)C(=O)c2ccccc2C3=O)C1	94.4	94.6	87.0	100.3	97.1	i
COc1cccc(-c2nn(C)c3sc(C(=O)N4CCN(c5ccccn5)CC4)cc23)c1	94.3	90.4	111.0	94.2	93.2	+
C/C(=N/Nc1nc(-c2ccccc2F)nc2ccccc12)c1ccccc1O	92.1	94.4	86.7	104.7	104.5	+
CC12CCC(C(=O)N3CCc4ccccc43)(CC1=O)C2(C)C (configuration not stated)	31.7	?	96.0	.	282.0*[may fluoresce violet]	i
COc1ccc(CCNS(=O)(=O)c2cccc(S(=O)(=O)N3CCCC3)c2)cc1OC	.	.	.	.	.	i
Cc1ccc(C(C(=O)NC2CCCCC2)N(CCCN2CCOCC2)C(=O)c2snc(C(N)=O)c2N)cc1 (configuration not stated)	19.1	82.1	74.4	41.4*	181.5*	i
COc1ccc(-n2cnc3sc(-c4ccccc4)cc3c2=O)cc1	105.9	105.3	99.2	97.3	102.2	i
SMILES	AGP1-GFP MLPCN	CIT2 TOR yeast	LAP4 TOR yeast	RPL19A-GFP yeast	MEP2 TOR yeast	Myeloid diff MLP
Cc1ccc(C(=O)NCc2ccco2)o1	105.0	106.9	108.8	107.9	109.6	+
C=CCN(CC=C)c1nc2ccccc2nc1C(C#N)C(=O)OC(C)C (configuration not stated)	95.5	96.5	100.7	103.2	106.1	+
Cc1ccc(-n2c(SCC(=O)c3c(N)n(C)c(=O)n(C)c3=O)nc3sc4c(c3c2=O)CCCC4)c(C)c1	100.9	99.8	95.2	103.4	99.2	+
COc1ccccc1N(CC(=O)N1CCCC1)S(=O)(=O)c1ccc(C)cc1	106.2	102.3	95.6	102.7	101.5	i
COCCOCC(O)CN1CCN(c2ccccc2)CC1 (configuration not stated)	99.2	90.6	70.1	42.2*[may fluoresce violet]	91.6	i
N=C1c2ccccc2CN1NC(=O)CC12CC3CC(CC(C3)C1)C2	100.1	96.4	105.9	103.2	101.8	+
CN(C)CCNC(=O)/C(=C/c1ccc(-c2ccc(Cl)cc2Cl)o1)NC(=O)c1ccccc1	97.3	91.6	99.1	98.8	95.7	+
COCC(=O)Nc1sc2c(c1C(=O)OC)CCCC2	90.5	97.2	112.0	98.4	102.6	i
C[C@H](NC(=O)c1ncn2c1C(=O)N(C)CC2)C(=O)OC(C)(C)C	.	.	.	.	.	i
Cc1ccc(-n2nnnc2SCC(=O)c2c(N)n(C3CC3)c(=O)[nH]c2=O)cc1	97.3	88.1	108.6	95.4	95.5	+
Cc1c(N=C2SCC(=O)N2/N=C/c2ccccc2)c(=O)n(-c2ccccc2)n1C	96.2	89.8	97.0	95.9	96.5	i
Cc1cccc(-n2nnnc2SC(C)C(=O)NCCC2=CCCCC2)c1 (configuration not stated)	107.3	106.5	111.0	107.0	109.3	i
CCCCn1c(N)c(N(CCOC)C(=O)COC(=O)Cc2cccc(OC)c2)c(=O)[nH]c1=O	111.9	112.6	99.8	100.7	104.7	i
N#C/C(=C\c1c(N2CCOCC2)nc2ccccn2c1=O)C(=O)NC1CCS(=O)(=O)C1 (configuration not stated)	22.8	?	99.8	55.4	597.6*[may fluoresce violet]	i
ClCC1NCC(c2ccccc2Cl)c2c1[nH]c1ccccc21 (configuration not stated)	98.7	94.0	89.8	99.2	101.2	+
O=C(NC1CCN(Cc2ccccc2)CC1)c1ccc(Cn2c(=S)[nH]c3ccc(N4CCOCC4)cc3c2=O)cc1	109.0	99.3	97.7	87.7	97.3	+
COc1ccc2nc(Cl)cc(Cl)c2c1	99.5	96.0	99.3	93.7	96.5	i
CCN(Cc1ccncc1)Cc1cn[nH]c1-c1ccc(OC)cc1F	98.6	101.7	99.4	94.7	101.8	i
